Assay outcomes (PubChem)
RT RNaseH block: HIV-1 RT RNase H inhibitors, primary screen, biochemical, fluorescence; Gag-Pol polyprotein (Human immunodeficiency virus type 1 group M subtype B (isolate …; 1.9% of 65,000 active; inhibition, % at 10 µM; RT-RNase H RNA/DNA duplex cleavage; in the data active = inhibition above about 50%
Numbers stand for hits; . = inactive. The entries come from a sample that favours hits as a whole.

SMILES	RT RNaseH block
O=C(NCc1ccco1)c1cc(-c2cccnc2)nc2ccccc12	.
CCOC(=O)CSc1nc2c(c(=O)[nH]c(=O)n2C)n1CCCc1ccccc1	.
CCOc1ccc(N2CC(C(=O)Nc3ccccc3F)CC2=O)cc1 (stereo not given)	.
O=C(Nc1ccncc1)c1c(O)c2ccccc2n(Cc2ccccc2)c1=O	.
Cc1ccc(-c2nnn(CC(=O)N(Cc3cccs3)C(C(=O)NC3CCCC3)c3ccco3)n2)o1 (stereo not given)	.
CC(C)CNC(=O)c1cccc(NC(=O)c2ccc(NC(=O)c3ccco3)cc2)c1	.
O=C(NCCN1CCCC1)c1ccc2c(=O)n(CCc3ccccc3)c(=O)[nH]c2c1	.
COc1ccc(Cc2nn3c(-c4cc(OC)c(OC)c(OC)c4)nnc3s2)cc1	54
Cc1ccc(C)c(Cn2c(CN(C)Cc3ccccc3)nc3c2c(=O)n(C)c(=O)n3C)c1	.
CC1(O)c2ccccc2C(=O)N1Cc1ccccc1 (stereo not given)	.
CCn1c(O)c(C=Nc2ccccc2)oc1=S	54
CC1=C(C#N)C(c2ccoc2)C(C(=O)OCc2ccccc2)=C(N)S1 (stereo not given)	.
Cc1cc(C)nc(SCc2nnc(SCC(=O)Nc3cc(C(F)(F)F)ccc3Cl)o2)n1	.
Cc1[nH]n(C(N)=S)c(=O)c1C(c1ccccc1)C(C#N)C#N (stereo not given)	51
COC(=O)c1c(NC(=O)CSc2n[nH]c(N)n2)sc(C)c1C	.
COC(=O)c1ccc2c(c1)NC(=O)C(N1CCCCC1)S2 (stereo not given)	.
COc1ccccc1N1C(=O)CC(Sc2nccc(C)n2)C1=O (stereo not given)	60
CCn1c(NC(=O)c2cccs2)c(-c2cccs2)c(=O)c2ccccc21	.
CCn1c(SCC(=O)Nc2nccs2)nnc1-c1ccc(C)cc1	.
COc1cccc2cc(-c3nnc(SCC(=O)Nc4cc(C(F)(F)F)ccc4Cl)n3N)oc12	64
CCCCCCC(N)CC(=O)O (stereo not given)	.
CC#CCN(CC#CC)S(=O)(=O)c1ccc(-n2cnnn2)c(OC)c1	.
CCCCc1c(O)nc(SCC(=O)NCCc2ccc(OC)c(OC)c2)[nH]c1=O	.
CCc1nnc(NC(=O)c2ccc(S(=O)(=O)N(CCOC)CCOC)cc2)o1	.
COc1ccc(-c2nnc(NC(=O)c3ccc(S(=O)(=O)N4CCCc5ccccc54)cc3)o2)cc1	52.1
SMILES	RT RNaseH block
CCOc1ccc(N2C(=O)c3cccnc3C2Nc2ccc(Cl)cc2)cc1 (stereo not given)	.
CCOC(=O)CSc1nc2cc(OCC)ccc2cc1C#N	.
COC(=O)c1ccc(CSc2nc3c(cnn3-c3ccccc3)c(=O)[nH]2)o1	.
CCOC(=O)Cn1c(=O)oc2cc(S(=O)(=O)Nc3ccc(N(CC)CC)cc3C)ccc21	50
O=C(CSc1ccccn1)c1ccc(F)cc1	65
O=C(CSC1=NCCN1)C1COc2ccccc2O1 (stereo not given)	.
Cc1ccc(S(=O)(=O)NCCOC(=O)Nc2sc(=S)n(C)c2C)cc1	50
Cc1nc2cc(C(=O)N3CCC4(CC3)OCCO4)ccc2n1-c1cccc(F)c1	.
N/C(=N\S(=O)(=O)c1ccc(Cl)s1)c1ccccc1	.
N#CC1(c2ccccc2)CCCN1C(=O)c1ccc(Br)o1 (stereo not given)	.
CCOC(=O)c1cc(-c2ccccc2)sc1N	65
COc1ccc(C(=O)Nc2nncs2)cc1S(=O)(=O)N1CC(c2ccccc2)CC1=O (stereo not given)	.
COc1cccc(C2C(C#N)=C(N)OC(C(C)(C)C)=C2C#N)c1 (stereo not given)	.
CCOc1ccccc1N1CCN(Cc2cccc(OC)c2OC)CC1	.
O=C(Nc1ccc(N2CCCC2=O)cc1)c1cccc(F)c1	.
Cn1c(=O)c2cc(S(=O)(=O)N3CCOCC3)ccc2n(C)c1=O	.
CC1CCC(NC(=O)CN2C(=O)C3CCCN3c3ncc(Cl)cc32)CC1 (stereo not given)	.
O=C(NC1(C(F)(F)F)C(=O)Nc2c1c(=O)[nH]c(=O)n2Cc1ccco1)C1CCCCC1 (stereo not given)	.
N#C/C(C(=O)c1ccccc1)=C1/SC=C(N)N1c1ccccc1	64.2
CCCC(=O)NC(C)c1nc2ccccc2n1C(C)C (stereo not given)	.
N#CC1(c2nc3ccccc3[nH]2)CC1c1ccc2c(c1)OCO2 (stereo not given)	.
Cc1cc(C)cc(Nc2ncc3c(n2)CCCC3=O)c1	.
CC(=O)N1CCc2cc(S(=O)(=O)NC(CC(C)C)C(=O)N3CCn4c3nc3ccccc34)ccc21 (stereo not given)	.
CCOc1cc(C2CC(=O)Nc3cc(C)c(C)cc32)ccc1O (stereo not given)	.
CCC1=NC(c2ccccc2OC)N(O)C1(C)C (stereo not given)	.
SMILES	RT RNaseH block
COc1ccc(S(=O)(=O)N2CC3C4C=CC(C4)C3C2)cc1 (stereo not given)	.
COc1ccccc1C1CC(=O)NC(SCC(=O)Nc2ccccc2)=C1C#N (stereo not given)	.
Clc1ccc(C2CC(c3cccs3)n3ncnc3N2)c(Cl)c1 (stereo not given)	.
O=C1c2oc3ccc(Cl)cc3c(=O)c2C(c2cccc(Br)c2)N1CCO (stereo not given)	.
O=C(NCc1ccco1)c1sc(=S)n2c1[nH]c(=O)c1ccccc12	58
Cc1nc(SCC(=O)c2ccc(F)cc2)n[nH]1	.
CCc1ccccc1NC(=O)c1cc(C2CC2)on1	.
Cc1oncc1C(=O)Nc1ccc(C(F)(F)F)cc1	.
O=C(NC1CSC/C1=N\O)c1ccccc1 (stereo not given)	.
O=c1c2ccccc2sn1-c1ccc(S(=O)(=O)N2CCCCC2)cc1	95
COc1ccc(OC)c(-n2cnnn2)c1	.
Cc1ccc(-c2nn3c(C)nnc3s2)cc1NC(=O)c1ccc(-c2ccc(Cl)cc2Cl)o1	60
CC1=C(C(=O)N(C)C)C(c2cccc(Cl)c2)NC(=O)N1 (stereo not given)	.
COC(=O)Cn1nnc(-c2cccc(OC)c2)n1	.
O=S(=O)(Nc1ccc2c(c1)OCCO2)c1cnc[nH]1	.
COC(=O)c1[nH]c2cccc(Cl)c2c1NC(=O)CN(C)C1CCCCC1	.
Cc1ccc(C)c(-n2c(N)c(C(N)=O)sc2=S)c1	.
O=c1[nH]c(Cn2nnc(-c3ccccc3)n2)nc2scc(-c3ccccc3)c12	53
C=CCn1c(N)c(C(=O)NCc2ccco2)sc1=S	.
CCOc1cccc(-c2nnc3sc(C4CCCCC4)nn23)c1	59
CCC(Sc1nc2cc3c(cc2c(=O)n1Cc1ccco1)OCO3)C(=O)Nc1ccccc1OC (stereo not given)	.
CCOC(=O)CS(=O)(=O)c1nc(-c2ccccc2)cc(C(F)(F)F)n1	.
C=C(C)Cn1c(CCCNC(=O)C(C)(C)C)nc2ccccc21	.
CCc1nnc(NC(=O)C2CCCN2S(=O)(=O)c2ccc(C)cc2)s1 (stereo not given)	.
CC(C)CCNC(=O)CN(Cc1ccc2c(c1)OCO2)C(=O)Cn1nnc(-c2cccs2)n1	.
Cc1nc2sc(C(c3ccccc3)N3CCN(c4ccccc4F)CC3)c(O)n2n1 (stereo not given)	.
Cc1ccc(-n2c(SCC(=O)Nc3ccc4c(c3)OCCO4)nnc2-c2ccco2)cc1	.
COc1ccc(C(=O)Nc2cc(Cl)ccc2Cl)c(OC)n1	.
